# Experimental data reported in PubChem BioAssay AID488969 (Vanderbilt High Throughput Screening Facility, 2010).
# The full ranking holds about 110,000 compounds; the median of “z-score” is about -0.1, and the highest 2% start at about 2. For the sample, the highest values were picked, then their nearest neighbours and some compounds at random. Activity calls are given as the source filed them.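 How the source made its calls: active means z-score in the third read window above 3 or below -3; inactive means the rest.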
# Target: Metabotropic glutamate receptor 8 (Rattus norvegicus) (UniProt P70579)
# Sequence (P70579 whole entry, looked up): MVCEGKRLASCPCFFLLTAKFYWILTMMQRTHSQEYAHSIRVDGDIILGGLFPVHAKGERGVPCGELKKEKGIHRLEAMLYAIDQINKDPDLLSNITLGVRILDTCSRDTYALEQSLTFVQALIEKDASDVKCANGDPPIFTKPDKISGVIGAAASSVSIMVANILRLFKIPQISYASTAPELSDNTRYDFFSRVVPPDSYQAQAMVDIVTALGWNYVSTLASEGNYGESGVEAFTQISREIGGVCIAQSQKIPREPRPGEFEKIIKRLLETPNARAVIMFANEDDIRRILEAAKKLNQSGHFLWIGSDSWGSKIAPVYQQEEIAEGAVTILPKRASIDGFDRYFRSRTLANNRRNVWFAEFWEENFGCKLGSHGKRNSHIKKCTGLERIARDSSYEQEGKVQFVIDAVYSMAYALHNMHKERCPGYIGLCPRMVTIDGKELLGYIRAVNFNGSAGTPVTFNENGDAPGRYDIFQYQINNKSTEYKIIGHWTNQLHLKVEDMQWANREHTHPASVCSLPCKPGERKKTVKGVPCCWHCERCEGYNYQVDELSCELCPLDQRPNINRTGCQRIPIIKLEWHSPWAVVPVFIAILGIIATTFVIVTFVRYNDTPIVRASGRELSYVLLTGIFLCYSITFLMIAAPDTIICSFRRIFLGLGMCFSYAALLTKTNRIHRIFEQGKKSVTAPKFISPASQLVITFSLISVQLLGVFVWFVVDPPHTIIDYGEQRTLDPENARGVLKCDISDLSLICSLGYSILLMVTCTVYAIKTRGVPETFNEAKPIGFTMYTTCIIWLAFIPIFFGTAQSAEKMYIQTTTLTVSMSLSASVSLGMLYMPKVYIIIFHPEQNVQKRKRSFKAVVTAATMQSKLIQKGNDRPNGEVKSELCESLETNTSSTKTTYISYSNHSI
# Experiment: mGluR8 Gi/Go-coupled signaling modulation – cell-based, rat, thallium flux, HTS, primary screen (AID 488969)
# Details: HEK293 rat mGluR8, GIRK (G protein-gated inwardly rectifying potassium channel) thallium flux, FluoZin2; at 10 µM; stronger effect = higher value; submaximal glutamate (EC20) added with thallium
row,SMILES,z-score
1,O=C(CSc1nc2c(cnn2-c2ccc(F)cc2)c(=O)[nH]1)N1CCOCC1,0.476
2,Nc1ncn(C23CC4CC(CC(C4)C2)C3)n1,-0.106
3,CCOC(=O)c1cnc(-n2nc(C)cc2C)nc1Nc1ccccc1OC,0.0785
4,CCn1nc([N+](=O)[O-])c(C(C#N)c2nc3cc(C(F)(F)F)ccc3s2)c(Cl)c1=O (stereo unspecified),2.97
5,Cc1ccc(S(=O)(=O)NCCCCCC(N)=O)cc1,0.00872
6,CN(C)c1ccc(P(=O)(Nc2ccc([N+](=O)[O-])cc2)N2CCOCC2)c(NC(=O)c2cccs2)c1 (stereo unspecified),-0.185
7,N#CCCn1cc(C(CC(=O)c2ccccc2)C(=O)O)c2ccccc21 (stereo unspecified),-0.0596
8,CCOC(=O)c1cc2c(=O)n3cccc(C)c3nc2n(CC2CCCO2)c1=NC(C)=O (stereo unspecified),-0.0779
9,O=C(NCC(=O)N(c1ccccc1)C(C(=O)NC1CCCC1)c1ccncc1)c1ccco1 (stereo unspecified),-0.115
10,C/C(CC(=O)Nc1ccccc1-c1ccccc1)=N\NC(=O)COc1ccc(C)cc1Br,0.458
11,CSC1=NSC2=NC(=O)/C(=C/c3coc4ccc(O)cc4c3=O)C(=N)N12,-0.47
12,CCOC(=O)c1c(CN2CCN(CCO)CC2)n(C)c2cc(Br)c(OC)cc12,0.864
13,COc1ccc(C)cc1NC(=O)CSc1nnc(-c2ccccn2)n1Cc1ccco1,0.359
14,CCCCOC(=O)c1ccc(NC(=S)NC(=O)c2c(Cl)cnn2C)cc1,11.2 (active)
15,Cc1ccc2cccc(S(=O)(=O)Nc3c(C)n(C)n(-c4ccccc4)c3=O)c2n1,-0.0715
16,Cc1ccc(/C=C2/NC(=O)N(c3ccccc3)C2=O)o1,0.187
17,Cc1nc(SC2CCOC2=O)c2c(C)c(C)sc2n1 (stereo unspecified),4.12 (active)
18,CC(C)N(Cc1nc(-c2ccccc2)no1)C(=O)CCCN1C(=O)c2ccccc2C1=O,-0.305
19,CN(C)Cc1nc2c(c(=O)[nH]1)C(C)(C)Cc1ccccc1-2,0.00689
20,CCNC(=S)NNC(=O)c1ccccc1Cl,-0.211
21,CCN1CCN(CCn2c(=S)[nH]c3ccccc3c2=O)CC1,0.66
22,COc1cccc(CNC(=O)Cc2nc3nc(C)cc(C)n3n2)c1,-0.187
23,CCOC(=O)CSc1nnc(CNc2cccc(Cl)c2)n1-c1ccccc1,2.85
24,CNC(=O)c1ccc(Oc2ccc(C(=O)NC)cc2)cc1,-0.0105

row,SMILES,z-score
1,COc1ccc(Cn2c(-c3ccco3)nc3oc4cc(OC)ccc4c(=O)c3c2=O)cc1,2.22
2,CC(C)c1ccc(OCC(=O)N(Cc2ccccc2)c2ccccn2)cc1,-0.499
3,Cc1ccccc1OCC(O)Cn1nnc2ccccc21 (stereo unspecified),-0.244
4,COc1ccc(C(=O)C2CCN(S(=O)(=O)c3ccc4c(c3)OCCO4)CC2)cc1,0.21
5,CN(Cc1ccccc1F)c1nc(-c2cccs2)nc2ccccc12,0.11
6,CS(=O)(=O)N(CC(=O)N1CCN(Cc2ccc3c(c2)OCO3)CC1)Cc1ccc(Cl)cc1,0.174
7,COc1ccc(S(=O)(=O)N(Cc2ccccc2)Cc2nc3ccccc3c(=O)[nH]2)cc1,-0.148
8,Cn1sc(NC(=O)c2ccc(Cl)cc2)nc1=O,0.266
9,Cc1ccc(-c2cc(C(=O)Nc3ccccc3C)c3ccccc3n2)o1,0.279
10,CN1CCN(S(=O)(=O)c2ccc(NC(=S)NC(=O)c3ccccc3)cc2)CC1,0.103
11,COC(=O)Nc1ccc(OCc2ccccc2)cc1,0.466
12,CC(C)(C)c1csc(NC(=O)c2ccc3nccnc3c2)n1,5.29 (active)
13,Cc1cc(Cl)ccc1NC(=S)NCC(C)C,-0.0377
14,CCOCC(=O)Nc1nc2ccc(C)cc2s1,-0.0136
15,CCc1ccc(OCC(=O)N/N=C/c2ccc(OS(=O)(=O)c3ccc(C)cc3)c(OC)c2)cc1,-0.212
16,COc1ccc(-c2cc(C#N)nc(N3CCN(c4ccccc4)CC3)n2)cc1,-0.103
17,O=C(CCSc1nc(-c2ccc3c(c2)OCO3)cc(C(F)(F)F)n1)NCc1ccco1,0.587
18,CN(C)C(=O)c1snnc1-c1ccccc1,-0.386
19,O=C(c1sc2cc(F)ccc2c1Cl)N1CCN(c2cccc(Cl)c2)CC1,-0.403
20,Cn1c(CNC(=O)c2ccc(Cl)cc2)nnc1SCC(=O)Nc1sc2c(c1C#N)CCCC2,0.356
21,CCOC(=O)c1oc2ccc(OC)cc2c1NC(=O)CN1CCN(C)CC1,0.148
22,COc1ccc(C(=O)/C=C/c2cn(CC(O)CN3CCOCC3)c3ccccc23)cc1 (stereo unspecified),-0.177
23,CCCC(=O)O[C@@H]1C[C@@H](C)N(C(=O)c2ccccc2)c2ccc(C)cc21,-0.411
24,COc1ccc(Cl)cc1NC(=S)NCCc1c[nH]c2ccccc12,0.142

row,SMILES,z-score
1,CC(c1ccco1)N(C(=O)c1ccccc1NS(=O)(=O)c1ccc(Cl)c([N+](=O)[O-])c1)c1ccccn1 (stereo unspecified),0.843
2,Cc1c(NC(=O)CSc2ccc(Cl)cc2)cccc1-c1nc2ncccc2o1,-0.212
3,CCCCC(=O)Nc1ccc(C(=O)Nc2cccnc2)cc1,0.0123
4,CCOC(=O)c1nc2cc3n(c(C)c-2c1C)C(C)C(CC)=C3C (stereo unspecified),2.31
5,CCOC(=O)c1cc2c(ccn2C)n1CC(=O)N(Cc1ccccc1)c1ccc(F)cc1,1.2
6,O=C(NC1CC1)c1cc2c(s1)-c1ccccc1OC2,-0.272
7,Cc1cc(C)cc(C(=O)NC(=S)Nc2ccc3c(c2)OCCO3)c1,-0.353
8,CCN(CC)S(=O)(=O)c1ccc(-c2nnc(SCC(=O)Nc3ccc(OC)c(OC)c3)o2)cc1,0.581
9,CC(C)C(=O)NCCc1nc2ccccc2n1C,0.0935
10,O=C(c1ccc(CS(=O)(=O)c2ccc(Br)cc2)o1)N1CCN(c2ccccn2)CC1,-0.169
11,Cc1ccc(OCC(=O)N/N=C\c2ccc(-c3cccc(C(=O)O)c3)o2)c(C)c1,3.24 (active)
12,CC(C)(C)NC(=O)CSc1nccn1Cc1ccccc1,0.488
13,O=C(Cc1ccccc1)Nc1nc(=O)c2ccccc2s1,5.11 (active)
14,CCNc1nc(NC#N)nc(SCC(=O)OCC)n1,-0.413
15,OC(CSc1ccccc1Cl)CN1CCN(c2ccc(F)cc2)CC1 (stereo unspecified),-0.618
16,CCOc1ccc(-n2c(=S)sc3c(=O)[nH]c(SCC(=O)NC(C)CC)nc32)cc1 (stereo unspecified),-0.859
17,Cc1ccc(O)c(NC(=S)NC(=O)c2ccc(-c3ccc(Cl)cc3)o2)c1,0.233
18,CCc1cccc(Nc2c([N+](=O)[O-])cc(C(=O)N3CC(=O)Nc4ccccc43)cc2[N+](=O)[O-])c1,-1.1
19,O=CN1CC(=O)N(c2ccccc2)c2c([nH]c3ccccc23)C1,0.383
20,CC(=O)C1=C(C)NC(SCc2ccc(C#N)cc2)=C(C#N)C1c1ccco1 (stereo unspecified),5.85 (active)
21,CCOC(=O)CC(=O)CSc1nc2c(cc1C#N)CCC2,2.18
22,N#CC1=C(S)N(c2ccccc2)C(c2ccc(-c3cccc(Cl)c3)o2)NC1=O (stereo unspecified),-0.292
23,COc1ccc(NC(=O)Cc2coc3cc(C)c(C(C)C)cc23)cc1S(=O)(=O)N1CCOCC1,-0.503
